Hits are enriched below; roughly 0.45% of the tested compounds scored in any of these assays.
EPAC2 ag – EPAC2 (human) agonism; EPAC2 activation, biochemical qHTS; response scale: 100% = 6.5 mM cAMP response; Potency, µM (series often up to 154 µM), hits mostly activators; actives 0.079% (n = 360,000); AID 720711; also: nearly all actives have a fitted effect of over 50% in size
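In this primary screen, activation is scored as increased exchange of BODIPY-GDP from Rap1B by 100 nM EPAC2, with 50 uM GDP as competitor. Signal is normalized to the 6.5 mM cAMP agonist control.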
USP2a block – USP2a (human) protease inhibition; actives 0.01% (n = 330,000); O75604; USP2 core, Ub-CHOP2 coupled fluorogenic reporter, 485/531; Potency, µM (doses to about 38.3 µM), most hits filed as inhibitors
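USP2 core (10nM final) preincubated 30min RT with compound in 20mM Tris-HCl pH 8.0, 2mM CaCl2, 2mM beta-mercaptoethanol, 0.05% CHAPS; 25nM Ub-CHOP2 plus 25nM reporter substrate added, fluorescence (Ex485/Em531) read after 60min.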
EPAC2 antag – EPAC2 (human) antagonism; Q8WZA2; EPAC2 GEF exchange of Rap1B-BODIPY-GDP, fluorescence; Potency, µM (top dose mostly 114 µM), usual class: inhibitors; actives 0.18% (n = 360,000); also: nearly all actives have a fitted effect of over 45% in size
EPAC1 antag – antagonists of human EPAC1; O95398; EPAC1 GEF assay, Rap1b-BODIPY-GDP exchange fluorescence; Potency, µM (doses to about 115 µM), hits mostly inhibitors; actives 0.14% (n = 360,000); AID 720709; also: nearly all actives have a fitted effect of over 50% in size
USP1-UAF1 inh – inhibitors of human USP1/UAF1 deubiquitinase | recombinant USP1/UAF1, Ub-Rhodamine cleavage fluorescence | Potency, µM (titrated, usually from 57.1 µM), usual class: inhibitors | actives 0.23% (n = 390,000) | AID 743255; also: nearly all actives have a fitted effect of over 60% in size
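1 nM enzyme complex + cpd, 15 min RT; start with Ub-Rho 150nM final; kinetic fluorescence ex 480/em 540, 6 reads q60 s. Buffer 50mM HEPES pH 7.8, 0.5mM EDTA, 0.1 mg/ml BSA, 1mM TCEP, 0.01% Tween-20.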
EPAC1 agonist – agonists of human EPAC1; EPAC1 agonist qHTS, biochemical assay; response scale: 100% = response to 6.5 mM cAMP; actives 0.073% (n = 360,000); AID 720707; Potency, µM (top dose mostly 154 µM), actives largely listed as activators; also: nearly all actives have a fitted effect of over 60% in size
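Read-out is the fluorescence drop as BODIPY-GDP leaves Rap1B (480 nm excitation, 540 nm emission), recorded every 5 minutes over 30 minutes. Reactions held 100 nM EPAC1, 250 nM Rap1B–BODIPY-GDP and 50 uM GDP, with 6.5 mM cAMP setting full activation.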
Numbers stand for hits; ! = a repeat was not active. Calls follow the shape of the dose curve; as a rule, active = well fitted curve in the direction sought with a large enough effect; inconclusive = small, poorly fitted or top-dose-only effect, or another doubt; inactive = no such curve, though single readings can be large; an effect the other way counts as inactive or inconclusive.

O=C(COC(=O)C1CC1)Nc1ccccc1Sc1ccccc1 was read as EPAC2 ag inactive, USP2a block inactive, EPAC2 antag 56µM, EPAC1 antag inactive, USP1-UAF1 inh inactive and EPAC1 agonist inactive.
For COc1ccc(OC)c(/C=C2/Sc3ccccc3C2=O)c1 the results were EPAC2 ag inactive, USP2a block inactive, EPAC2 antag inactive, EPAC1 antag inactive, USP1-UAF1 inh 28µM and EPAC1 agonist inactive.
For CCOc1ccc(CCNC(=O)c2nn(C)c3c2CSc2ccccc2-3)cc1 the results were USP1-UAF1 inh inactive.
`COc1ccc(-n2c(C)cc(C(=O)CCl)c2C)cc1` gave EPAC2 ag inactive, USP2a block inactive, EPAC2 antag 7.9µM, EPAC1 antag inactive, USP1-UAF1 inh inactive and EPAC1 agonist inactive.
Screening C/C(=N\NC(=O)c1cc(O)ccc1O)c1cccc(NC(=O)c2cccc(Cl)c2)c1 returned EPAC2 ag inactive, USP2a block inactive, EPAC2 antag inactive, EPAC1 antag inconclusive, USP1-UAF1 inh inactive and EPAC1 agonist inactive.
Cc1[nH][nH]c(=O)c1C(c1c(C)[nH][nH]c1=O)c1cn(Cc2ccc(Cl)c(Cl)c2)c2ccccc12 was read as EPAC2 ag inactive, USP2a block inactive, EPAC2 antag inactive, EPAC1 antag inactive, USP1-UAF1 inh 28.2µM and EPAC1 agonist inactive.
CSc1nc(SCCO)c2sc3nc(-c4ccco4)c4c(c3c2n1)CC(C)(C)OC4 was read as EPAC2 ag inactive, USP2a block 10µM, EPAC2 antag inactive, EPAC1 antag inconclusive, USP1-UAF1 inh inactive and EPAC1 agonist inactive.
For N#Cc1c(-c2ccccc2)nc(SCC(=O)N(c2ccccc2)c2ccccc2)[nH]c1=O the results were EPAC2 ag inactive, USP2a block inactive, EPAC2 antag inactive, EPAC1 antag inactive, USP1-UAF1 inh inactive and EPAC1 agonist inactive.
N#Cc1c(-c2ccccc2)nc(SCC(=O)N2c3ccccc3Sc3ccccc32)[nH]c1=O was read as EPAC2 ag inactive, USP2a block inactive, EPAC2 antag 8.9µM, EPAC1 antag 79µM, USP1-UAF1 inh 32µM and EPAC1 agonist inactive.
Screening O=C(Nc1ccc2nc(-c3ccc4nc[nH]c4c3)[nH]c2c1)c1cccs1 returned EPAC2 ag inconclusive, USP2a block inactive, EPAC2 antag 50µM, EPAC1 antag inactive, USP1-UAF1 inh inconclusive and EPAC1 agonist inactive.
Screening COC(=O)[C@]12CCCCC=C1N(Cc1ccc3c(c1)OCO3)C(=O)[C@H](CC(=O)NCC13CC4CC(CC(C4)C1)C3)C2 returned EPAC2 ag inactive, EPAC2 antag inactive, EPAC1 antag inactive and EPAC1 agonist inactive.
CC1=CC(C)(C)N2C(=O)C(=Nc3ccc(O)cc3)c3cccc1c32 was read as EPAC2 ag inactive, USP2a block inactive, EPAC2 antag inconclusive, EPAC1 antag 79µM, USP1-UAF1 inh 3.5µM and EPAC1 agonist inactive.
Screening CCC1CN(C(=O)Nc2cc(Cl)c(OC)cc2OC)c2ccccc2O1 (stereo not drawn) returned USP1-UAF1 inh inactive.
COc1ccc(C(=O)N/C(=C\c2cn(S(=O)(=O)N(C)C)c3ccccc23)C(=O)N2CCCC2)cc1 was read as EPAC2 ag inactive, EPAC2 antag inactive, EPAC1 antag inactive, USP1-UAF1 inh inactive and EPAC1 agonist inactive.
`Cc1cc(NS(=O)(=O)c2ccc(Nc3nc(-c4sc(N)nc4C)cs3)cc2)no1` gave EPAC2 ag inactive, USP2a block inactive, EPAC2 antag 32µM, EPAC1 antag inconclusive, USP1-UAF1 inh inactive and EPAC1 agonist inactive.
O=C(O)c1ccc(N/N=C/c2ccc(-c3ccccc3Cl)o2)cc1 was read as EPAC2 ag inactive, USP2a block inactive, EPAC2 antag 40µM, EPAC1 antag inactive, USP1-UAF1 inh inactive and EPAC1 agonist inactive.
`Cc1nc2c(nc1C)C(=O)c1ccccc1C2=O` gave EPAC2 ag inactive, EPAC2 antag inactive, EPAC1 antag inactive, USP1-UAF1 inh inconclusive and EPAC1 agonist inactive.
COc1ccc(-c2[nH][nH]c(=O)c2NC(=O)c2ccccn2)cc1 was read as EPAC2 ag inactive, EPAC2 antag inactive, EPAC1 antag inactive and EPAC1 agonist inactive.
CCN1/C(=C/C=C/c2sc3ccccc3[n+]2CC)Sc2ccccc21 was read as EPAC2 ag inactive, USP2a block inactive, EPAC2 antag inactive, EPAC1 antag inactive, USP1-UAF1 inh inconclusive and EPAC1 agonist inactive.
For CCOC(=O)N1CC=C2C(C#N)=C(N)C(C#N)(C#N)[C@H](c3ccsc3)[C@H]2C1 the results were EPAC2 ag inactive, USP2a block inactive, EPAC2 antag inactive, EPAC1 antag inactive, USP1-UAF1 inh inactive and EPAC1 agonist inactive.
`CCC(=O)N(CC)C1=C(O)c2ccccc2C(=O)C1=O` gave EPAC2 ag inactive, USP2a block inactive, EPAC2 antag inactive, EPAC1 antag inactive, USP1-UAF1 inh 25µM and EPAC1 agonist inactive.
NS(=O)(=O)c1ccc2c(c1)C1C=CCC1C(C1CC=CCC1)N2 (stereo not drawn) was read as EPAC2 ag inactive, USP2a block inactive, EPAC2 antag inactive, EPAC1 antag 70.8µM, USP1-UAF1 inh inactive and EPAC1 agonist inactive.
For O=C(O)c1ccc2c(c1)C(=O)N([C@H](Cc1ccc(-c3ccccc3)cc1)C(=O)O)C2=O the results were USP2a block inactive.
Screening COc1ccc(OCC(=O)Nc2ccc(C(=O)Nc3ccccc3C(=O)O)cc2)cc1 returned EPAC2 ag inactive, USP2a block inactive, EPAC2 antag inactive, EPAC1 antag inactive, USP1-UAF1 inh inactive and EPAC1 agonist inactive.
For COc1ccccc1NC1=C(N2CCCCC2)C(=O)c2ccccc2C1=O the results were EPAC2 ag inactive, USP2a block inactive, EPAC2 antag inactive, EPAC1 antag inactive, USP1-UAF1 inh 18µM and EPAC1 agonist inactive.
For CCN(CC)C(=O)CSc1nnc(-c2cccs2)n1Cc1ccco1 the results were EPAC2 ag 10µM, USP2a block inactive, EPAC2 antag inactive, EPAC1 antag inactive, USP1-UAF1 inh inactive and EPAC1 agonist inactive.
For COc1cccc2c1NC(C(=O)O)C1CC=CC21 (stereo not drawn) the results were EPAC2 ag inactive, USP2a block inactive, EPAC2 antag inactive, EPAC1 antag inconclusive, USP1-UAF1 inh 25.1µM and EPAC1 agonist inactive.
For COC(=O)CSc1nc(SC)nc2c1sc1nc(-c3ccco3)c3c(c12)CC(C)(C)OC3 the results were EPAC2 ag inactive, EPAC2 antag inactive, EPAC1 antag inactive, USP1-UAF1 inh inactive and EPAC1 agonist inactive.

Assay outcomes (PubChem BioAssay)
